Data: PubChem BioAssay (NCI)
Compounds without any hit were thinned out: in the full panel of roughly 83,000, 20% have a hit.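 Single-dose data. Exposure time 48 hours. Values below 10 considered active.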 Unmarked numbers belong to inactive results. The source made the active and inactive calls.

Tests used:
Assay in all cases: NCI-60 one-dose screen, 48 h (100 = growth as untreated, 0 = no growth, -100 = all killed)
Conditions in all cases: 10 µM unless noted
[1] = tested on: SR leukemia
[2] = tested on: RPMI-8226 leukemia
[3] = tested on: OVCAR-8 ovarian
[4] = tested on: OVCAR-5 ovarian
[5] = tested on: OVCAR-4 ovarian
[6] = tested on: SK-OV-3 ovarian
[7] = tested on: OVCAR-3 ovarian
[8] = tested on: HS 578T breast
[9] = tested on: NCI/ADR-RES ovarian
[10] = tested on: T-47D breast
[11] = tested on: BT-549 breast
[12] = tested on: MDA-MB-435 melanoma
[13] = tested on: SW-620 colon
[14] = tested on: MCF7 breast
[15] = tested on: HCT-116 colon
[16] = tested on: HCC-2998 colon
[17] = tested on: KM12 colon
[18] = tested on: IGROV1 ovarian

| Structure (SMILES) | growth [1] | growth [2] | growth [3] | growth [4] | growth [5] | growth [6] | growth [7] | growth [8] | growth [9] | growth [10] | growth [11] | growth [12] | growth [13] | growth [14] | growth [15] | growth [16] | growth [17] | growth [18] |
| --- | --- | --- | --- | --- | --- | --- | --- | --- | --- | --- | --- | --- | --- | --- | --- | --- | --- | --- |
| COc1cc(/C=C/C(=O)c2cccc(-n3cc(-c4cc(OC)c(OC)c(OC)c4)[nH]c3=O)c2)cc(OC)c1OC | -12.7% (active) | -46.4% (active) | 6.44% (active) | 28.4% | 23.2% | 49.6% | -39% (active) | 62.4% | 10.5% | 8.37% (active) | -2.07% (active) | 3.2% (active) | -47.2% (active) | -5.04% (active) | -78.3% (active) | 23.1% | -83.4% (active) | – |
| O=C(N/N=C/C=C\c1ccccc1)C(=O)N/N=C/C=C/c1ccccc1 | 103% | 102% | 105% | 112% | 112% | 111% | – | – | 110% | 100% | 102% | 121% | 106% | 100% | 104% | 109% | 109% | 106% |
| Nc1nc(-c2ccccc2)c(CCCOc2ccc(NC(=O)CBr)cc2)c(=O)[nH]1 | 117% | 112% | 98.3% | 104% | 92.1% | 125% | – | 99.1% | 106% | – | 100% | 94.6% | 108% | 78.8% | 103% | 107% | 109% | 125% |
| Cc1ccc(N2CCN(C(C)C(N)=O)CC2)cc1 (configuration not stated) | 154% | 96.8% | 106% | 99% | 104% | – | 106% | 117% | 106% | 102% | 88.9% | 114% | 107% | 106% | 98.3% | 102% | 112% | 112% |
| Cc1ccc(Cc2c(C=O)nc(N)[nH]c2=O)c2ccccc12 | 63.5% | 99.6% | 89.6% | 117% | 97.6% | 96.6% | – | – | 103% | 95.5% | 87.9% | 107% | 103% | 103% | 88.2% | 101% | 102% | 106% |
| C=C1CC2(OC1=O)C(=O)N(CCCN1C(=O)C3(CC(=C)C(=O)O3)c3ccccc31)c1ccccc12 (configuration not stated) | 3.74% (active) | -33.3% (active) | 11.6% | 21.9% | 25.2% | 111% | – | 58.2% | 50% | 4.15% (active) | 33.5% | -17.1% (active) | -67.4% (active) | -18.9% (active) | -8.31% (active) | 86.2% | 72.9% | 35% |
| O=[N+]([O-])c1ccc(/C=C/C2(CCl)OCCO2)cc1 | 1.55% (active) | 68.5% | 82.4% | 111% | 102% | 103% | 112% | 109% | 98.8% | 95.1% | – | – | 86.5% | – | 61.3% | 98.5% | 104% | – |
| COC(=O)c1cc2cc(-c3ccc(OC)cc3)cnc2[nH]1 | 10.7% | -5.41% (active) | 8.62% (active) | 44.9% | 30.2% | 1.35% (active) | -55.7% (active) | 33.8% | -35.6% (active) | 34.1% | 18.6% | -23.7% (active) | 18.6% | 15.9% | 13.8% | 51.1% | 11.4% | – |
| C/C(=N/NC(=S)Nc1ccccc1)c1nc2ccc(Cl)cc2[nH]1 | -36.1% (active) | 5.52% (active) | -39.8% (active) | -35.8% (active) | -79.3% (active) | -17.7% (active) | – | – | -12.7% (active) | -68.3% (active) | -94.9% (active) | -84.5% (active) | -76.9% (active) | -85.4% (active) | -27% (active) | -89.9% (active) | -82.5% (active) | 7.58% (active) |
| C=C1CCC2C3(C)COC(c4ccc(N(C)C)cc4)OC3CCC2(C)C1C/C=C1/C(=O)OCC1O (configuration not stated) | 21.9% | -52.9% (active) | 47.5% | 96.3% | 68.3% | 84% | – | – | 65.1% | 52.1% | 46.4% | 7.31% (active) | 26% | 29.5% | 21.6% | 112% | 54.6% | 39.3% |
| O=C(O)Cc1cccc(=O)c(O)c1C(=O)O | 103% | 88.8% | 105% | 96.4% | 117% | 107% | – | 112% | 117% | – | 102% | 109% | 106% | 100% | 102% | 106% | 104% | 110% |
| NC(=S)N/N=C1\CCCC(C(F)(F)F)C1 (configuration not stated) | 78.7% | 71.1% | 84.5% | 103% | 97.7% | 108% | – | 111% | 87.7% | – | 96.3% | 105% | 98.5% | 27.3% | 8.77% (active) | 104% | – | 13.7% |
| COc1ccc2c(c1)[nH]c(=O)c1c3cc(OC)ccc3cn21 | 20.4% | -63.2% (active) | 4.9% (active) | 25.9% | 46.1% | 42.4% | – | – | 21.5% | 13.6% | 36.8% | -9.37% (active) | -2.37% (active) | 14.1% | -89% (active) | 32.1% | -13.1% (active) | 16.8% |
| CCN(CC)CCCC(C)Nc1c2ccc(Cl)cc2nc2cc(OC)c(OC)cc12 (configuration not stated) | -14.2% (active) | -33% (active) | 14.1% | 50.9% | -30.7% (active) | 40.5% | – | – | 28.8% | 61.9% | 55.3% | -81.8% (active) | -25.2% (active) | 0.0607% (active) | -42.5% (active) | 18.1% | 8.52% (active) | 24.3% |
| Nc1ccc(C(=O)CSc2nc3ccccc3[nH]2)cc1 | 110% | 103% | 105% | 102% | 110% | – | 107% | 109% | 99.3% | 109% | 94.5% | 96.1% | 101% | 92.9% | 97.3% | 100% | 103% | 112% |
| COc1cc2c(cc1O)CCN1C[C@@H](CC(C)C)[C@@H](O)C[C@@H]21 | 103% | 92.5% | 101% | 94.3% | 98.6% | 107% | 108% | 114% | 98.2% | 91.1% | 108% | 103% | 102% | 102% | 101% | 102% | 109% | – |
| Cc1nc2ncccc2nc1Nc1ccc(S(=O)(=O)Nc2ccccn2)cc1 | 92.2% | 84.5% | 93.6% | 103% | 102% | 89.1% | – | 92.9% | 98.2% | 91.2% | 83.3% | 109% | 102% | – | 92% | 99.5% | 97.8% | 72.6% |
| CN1CCN(Cc2ccc(NC(=O)c3cncc(C#Cc4cnc(N)c5ccncc45)c3)cc2C(F)(F)F)CC1 | 20.6% | 18.5% | 29.6% | 9.45% (active) | 25.5% | -12.1% (active) | – | -0.418% (active) | 71.8% | 43.2% | 49.2% | – | 3.27% (active) | – | 8.86% (active) | 33% | 9.68% (active) | 4.51% (active) |
| Cc1cc(N/N=C/c2nc(-c3ccccc3)oc2C)c2cc(Cl)ccc2n1 | -13.7% (active) | -39.4% (active) | -41.7% (active) | -88.5% (active) | -89.6% (active) | 76.4% | – | -48.9% (active) | -62.5% (active) | -1.37% (active) | 87% | -95.6% (active) | -73.3% (active) | -71.9% (active) | -94.2% (active) | -77.4% (active) | -83.3% (active) | -83.7% (active) |
